Measurements published in PubChem BioAssay (NCATS).
Records with an inconclusive call do not appear. Active and inactive are the calls of the source. Unless noted, calls come from the whole dose curve.

Experiments:
[1] = Validation screen for inhibitors of Lassa infection (AID 463096)
[2] = Inducers of the Endoplasmic Reticulum Stress Response (ERSR) in human glioma: Validation (AID 504836; active = well fitted curve in the direction sought with a large enough effect; an effect the other way counts as inactive or inconclusive)
How it was run: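 Stably transfected U87-MG glioma cells carrying a GRP78-based luciferase sensor; 16 h compound incubation. Luminescence end-point read 10 min after Bright-Glo addition at room temperature.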

[3] = qHTS for Inhibitors of the Functional Ribonucleoprotein Complex (vRNP) of Lassa (LASV) Arenavirus: LASV Primary Screen - GLuc reporter signal (AID 1347082; calls by dose curve; tested in HEK293 reporter line; note: series mostly up to about 57 µM; nearly all actives have a fitted effect of over 60% in size)
[4] = qHTS for Inhibitors of the Functional Ribonucleoprotein Complex (vRNP) of Lassa (LASV) Arenavirus: Viability assay - alamar blue signal for LASV Primary Screen (AID 1347083; calls by dose curve; tested in HEK293 reporter line; note: series mostly up to about 57 µM; nearly all actives have a fitted effect of over 80% in size)
[5] = qHTS for Inhibitors of the Functional Ribonucleoprotein Complex (vRNP) of Lymphocytic Choriomeningitis Arenaviruses (LCMV): Viability assay - alamar blue signal for LCMV Primary Screen (AID 1347085; calls by dose curve; tested in HEK293 reporter line; note: series mostly up to about 57 µM; nearly all actives have a fitted effect of over 80% in size)
[6] = biological target: Nucleoprotein (Lymphocytic choriomeningitis virus (strain Armstrong)) (UniProt P09992); test: qHTS for Inhibitors of the Functional Ribonucleoprotein Complex (vRNP) of Lymphocytic Choriomeningitis Arenaviruses (LCMV): LCMV Primary Screen - GLuc reporter signal (AID 1347086); note: series mostly up to about 57 µM; nearly all actives have a fitted effect of over 70% in size
[7] = biological target: Alpha-galactosidase (Coffea arabica) (UniProt Q42656); test: Counterscreen for Glucocerebrosidase Inhibitors: qHTS Assay for Coffee Bean alpha-Galactosidase at pH 4.5 (AID 957; active = well fitted curve in the direction sought with a large enough effect; an effect the other way counts as inactive or inconclusive; note: series mostly up to about 77 µM)
How it was run: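 Green coffee bean enzyme (2 nM final) was incubated with compounds (0.7 nM to 77 uM) and 4-methylumbelliferyl alpha-D-galactopyranoside (80 uM final) in 50 mM citric acid, 0.005% Tween-20, pH 4.5, 20 min at room temperature; AC50 from Hill fits.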

[8] = biological target: Alpha-galactosidase (Coffea arabica) (UniProt Q42656); test: Counterscreen for Glucocerebrosidase Inhibitors: qHTS Assay for Coffee Bean alpha-Galactosidase at pH 5.9 (AID 998; active = well fitted curve in the direction sought with a large enough effect; an effect the other way counts as inactive or inconclusive)
How it was run: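 Green coffee bean enzyme (2 nM) with 4-methylumbelliferyl alpha-D-galactopyranoside (80 uM) in 50 mM citric acid, 0.005% Tween-20, pH 5.9, 20 min at room temperature; compounds 0.7 nM–77 uM. Stopped at pH 10, fluorescence Ex365/Em440; Hill-fit AC50.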

[9] = biological target: Flap endonuclease 1 (Homo sapiens) (UniProt P39748); test: qHTS Validation Assay for the Inhibitors of Human Flap endonuclease 1 (FEN1) (AID 488816; active = well fitted curve in the direction sought with a large enough effect; an effect the other way counts as inactive or inconclusive)
How it was run: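 Human FEN1 (10 nM) preincubated 15 min at room temperature with compounds, then flap DNA substrate added at 50 nM final. Fluorescence read at 0 and 15 min; concentration-response fitted with four-parameter Hill equation.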

[10] = HTS Assay for Allosteric Antagonists of the Human D2 Dopamine Receptor: Hit Validation in HTRF (AID 624455; active = well fitted curve in the direction sought with a large enough effect; an effect the other way counts as inactive or inconclusive;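 note: stable D1 dopamine receptor cell line scored for blocking the D1 response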)
How it was run: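 Hits were examined in an HTRF assay using cells stably expressing the D1 dopamine receptor, scoring inhibition of the D1-mediated response. The preceding primary screen tracked calcium flux after an EC80 dopamine addition in force-coupled, inducible Hek293 Trex D2 cells.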

[11] = biological target: Chromobox protein homolog 1 (Homo sapiens) (UniProt P83916); test: qHTS Validation Assay for Inhibitors of HP1-beta Chromodomain Interactions with Methylated Histone Tails (AID 488953; active = well fitted curve in the direction sought with a large enough effect; an effect the other way counts as inactive or inconclusive;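 note: loss of AlphaScreen luminescence from HP1-beta binding biotinylated H3K9me3 peptide; series mostly up to about 110 µM; nearly all actives have a fitted effect of over 50% in size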)
How it was run: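 HP1-beta (50 nM) was preincubated 30 min at room temperature with biotinylated H3(1-18)K9me3 peptide (50 nM) in PBS pH 7.4, 0.01% Tween-20, then with compounds 30 min. AlphaScreen signal was read after streptavidin donor/nickel chelate acceptor beads (10 ug/mL final).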

[12] = biological target: Peroxisome proliferator-activated receptor delta (Homo sapiens) (UniProt Q03181); test: qHTS assay for small molecule agonists of peroxisome proliferator-activated receptor delta signaling (AID 588534)
How it was run: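 Cell-based beta-lactamase reporter assay run in agonist mode: cells seeded and incubated 5 hrs at 37 C, compounds added and incubated 18 hrs at 37 C. CCF4 dye fluorescence read after 2 hrs at RT; EC50 and efficacy from Hill fits.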

[13] = biological target: Arylsulfatase A (Homo sapiens) (UniProt P15289); test: qHTS screen for enhancers of Arylsulfatase A (ASA1): LOPAC Validation Assay (AID 720538; active = well fitted curve in the direction sought with a large enough effect; an effect the other way counts as inactive or inconclusive)
How it was run: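 Read-out: fluorescence at Ex=525/Em=598 nm after 1N NaOH final stop. Patient fibroblasts carrying ASA-I179S had 48h compound exposure, then 14h room-temperature pNCS hydrolysis (0.5mM final) in lysis buffer. Signal increase = enhanced activity.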

Measured: Potency

Alpha-galactosidase (Coffea arabica), sequence (Q42656 whole entry, looked up): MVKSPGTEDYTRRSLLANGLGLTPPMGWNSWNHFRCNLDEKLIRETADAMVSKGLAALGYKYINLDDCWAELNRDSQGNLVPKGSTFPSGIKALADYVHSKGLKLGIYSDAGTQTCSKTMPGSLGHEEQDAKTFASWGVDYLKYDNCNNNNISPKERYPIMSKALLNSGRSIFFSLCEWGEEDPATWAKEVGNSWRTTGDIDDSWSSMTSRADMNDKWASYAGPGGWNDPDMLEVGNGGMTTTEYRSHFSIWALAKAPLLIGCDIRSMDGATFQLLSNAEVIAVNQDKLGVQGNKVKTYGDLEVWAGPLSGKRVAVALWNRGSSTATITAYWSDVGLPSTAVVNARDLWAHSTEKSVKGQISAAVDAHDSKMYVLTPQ
Nucleoprotein (Lymphocytic choriomeningitis virus (strain Armstrong)), sequence (P09992 whole entry, looked up): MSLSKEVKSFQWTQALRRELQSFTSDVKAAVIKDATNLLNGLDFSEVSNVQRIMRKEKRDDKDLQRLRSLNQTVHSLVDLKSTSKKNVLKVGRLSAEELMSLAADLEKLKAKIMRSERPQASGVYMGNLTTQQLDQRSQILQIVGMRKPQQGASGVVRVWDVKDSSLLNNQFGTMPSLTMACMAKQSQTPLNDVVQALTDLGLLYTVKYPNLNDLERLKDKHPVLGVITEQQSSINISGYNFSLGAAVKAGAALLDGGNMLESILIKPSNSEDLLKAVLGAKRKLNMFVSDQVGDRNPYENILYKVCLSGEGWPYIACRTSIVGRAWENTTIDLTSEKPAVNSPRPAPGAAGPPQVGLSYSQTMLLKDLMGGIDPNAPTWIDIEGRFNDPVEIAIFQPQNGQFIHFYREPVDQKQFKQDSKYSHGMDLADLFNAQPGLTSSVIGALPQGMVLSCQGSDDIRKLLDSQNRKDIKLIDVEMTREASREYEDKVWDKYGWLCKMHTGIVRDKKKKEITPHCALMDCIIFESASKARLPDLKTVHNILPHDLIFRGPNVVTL
Arylsulfatase A (Homo sapiens), sequence (P15289 whole entry, looked up): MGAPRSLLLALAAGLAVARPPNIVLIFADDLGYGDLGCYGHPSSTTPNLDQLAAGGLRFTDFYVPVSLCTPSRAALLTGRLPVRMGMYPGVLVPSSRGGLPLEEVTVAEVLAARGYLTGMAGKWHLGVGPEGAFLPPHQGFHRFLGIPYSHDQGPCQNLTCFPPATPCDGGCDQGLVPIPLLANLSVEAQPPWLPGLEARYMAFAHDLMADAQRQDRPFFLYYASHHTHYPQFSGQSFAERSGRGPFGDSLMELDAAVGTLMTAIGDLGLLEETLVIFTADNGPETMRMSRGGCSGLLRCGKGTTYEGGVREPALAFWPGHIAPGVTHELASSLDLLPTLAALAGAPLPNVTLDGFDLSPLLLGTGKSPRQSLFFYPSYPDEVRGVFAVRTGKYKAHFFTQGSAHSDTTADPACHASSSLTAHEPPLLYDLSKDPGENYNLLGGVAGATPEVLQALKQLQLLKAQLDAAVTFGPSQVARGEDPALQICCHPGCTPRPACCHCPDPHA
Flap endonuclease 1 (Homo sapiens), sequence (P39748 whole entry, looked up): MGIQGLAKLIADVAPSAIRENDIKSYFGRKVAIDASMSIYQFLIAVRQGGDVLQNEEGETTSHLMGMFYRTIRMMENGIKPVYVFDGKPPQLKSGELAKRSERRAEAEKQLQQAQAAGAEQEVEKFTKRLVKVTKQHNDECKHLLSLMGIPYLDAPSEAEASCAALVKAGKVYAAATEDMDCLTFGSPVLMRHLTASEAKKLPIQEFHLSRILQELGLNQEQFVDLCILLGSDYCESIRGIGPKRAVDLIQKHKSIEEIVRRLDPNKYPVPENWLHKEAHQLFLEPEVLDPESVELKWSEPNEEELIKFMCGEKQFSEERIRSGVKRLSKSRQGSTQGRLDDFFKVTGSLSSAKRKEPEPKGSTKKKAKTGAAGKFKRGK
Chromobox protein homolog 1 (Homo sapiens), sequence (P83916 whole entry, looked up): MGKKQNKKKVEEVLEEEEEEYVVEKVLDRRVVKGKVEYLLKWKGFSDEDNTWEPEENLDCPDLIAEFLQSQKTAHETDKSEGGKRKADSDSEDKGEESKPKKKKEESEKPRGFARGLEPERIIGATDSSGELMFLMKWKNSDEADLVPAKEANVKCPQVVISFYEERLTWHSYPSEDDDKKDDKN
Peroxisome proliferator-activated receptor delta (Homo sapiens), sequence (Q03181 whole entry, looked up): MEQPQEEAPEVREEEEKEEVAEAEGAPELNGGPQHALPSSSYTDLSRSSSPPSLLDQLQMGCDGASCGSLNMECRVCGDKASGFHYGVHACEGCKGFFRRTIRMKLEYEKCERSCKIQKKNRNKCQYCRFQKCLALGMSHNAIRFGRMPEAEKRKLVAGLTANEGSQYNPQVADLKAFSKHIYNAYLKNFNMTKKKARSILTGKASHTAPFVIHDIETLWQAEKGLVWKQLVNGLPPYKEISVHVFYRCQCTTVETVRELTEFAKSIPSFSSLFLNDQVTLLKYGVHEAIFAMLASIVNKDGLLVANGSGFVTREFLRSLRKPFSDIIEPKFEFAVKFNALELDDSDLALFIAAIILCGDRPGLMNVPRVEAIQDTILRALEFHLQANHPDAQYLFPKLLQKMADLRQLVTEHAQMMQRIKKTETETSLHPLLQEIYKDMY

COc1cc(C(O)CO)ccc1OS(=O)(=O)O (stereo unspecified)
inactive: [1] | [2] | [3] | [4] | [5] | [6]

NCC(O)(CS(=O)(=O)O)c1ccc(Cl)cc1 (stereo unspecified)
inactive: [1] | [2] | [3] | [4] | [5] | [6]

NC(Cc1cccc(-c2ccccc2CP(=O)(O)O)c1)C(=O)O (stereo unspecified)
inactive: [1] | [2] | [3] | [4] | [5] | [6]

Cn1ccnc1
inactive: [7] | [8] | [1] | [9] | [2] | [10] | [3] | [4] | [5] | [6]

CC(=O)C(C)=O
inactive: [8] | [1] | [11] | [2] | [12] | [13] | [3] | [4] | [5] | [6]

CN(C)CCC(c1ccc(Cl)cc1)c1ccccn1 (stereo unspecified)
inactive: [1] | [2] | [3] | [4] | [5] | [6]

C[C@@H](CN1CCC(Cc2ccccc2)CC1)[C@@H](O)c1ccc(O)cc1
inactive: [1] | [3] | [4] | [5] | [6]

CCCCC/C=C\CC(O)/C=C/c1cccc(CC(O)CCCCO)n1 (stereo unspecified)
inactive: [1] | [2] | [3] | [4] | [5] | [6]

O=C(O)[C@@H]1C[C@H](C(=O)O)N1
inactive: [1] | [3] | [4] | [5] | [6]

N[C@@H](CCCC(=O)O)C(=O)O
inactive: [1] | [2] | [3] | [4] | [5] | [6]

COc1cc(C(O)CO)ccc1O (stereo unspecified)
inactive: [1] | [2] | [3] | [4] | [5] | [6]

C=C(C)C1CC=C(C(=O)O)CC1 (stereo unspecified)
inactive: [1] | [2] | [3] | [4] | [5] | [6]

Nc1ccc(CCNc2ncnc3c2ncn3C2OC(CO)C(O)C2O)cc1 (stereo unspecified)
inactive: [1] | [2] | [3] | [4] | [5] | [6]

N=S(=O)(O)Cc1noc2ccccc12
inactive: [1] | [2] | [3] | [4] | [5] | [6]

O=C(O)CC1CCCc2ccccc2C1O (stereo unspecified)
inactive: [1] | [2] | [3] | [4] | [5] | [6]
